A selection: hits, their analogues and other compounds. The true share with any hit is near 0.51%.
E coli growth-1: blocks Escherichia coli growth; OD600, 23 h; stronger effect = lower value; OD600 absorbance (test concentration not listed); actives 0.21% (n = 330,000); AID 1053175;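 active means OD600 absorbance below the run mean of sample wells minus 3.6 SD, in any replicate, cut at about 0.56 in these data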
AddAB inh: less growth of phage-infected E. coli with AddAB; E. coli expressing H. pylori AddAB, absorbance growth; inhibition, % at 11.9 µM; actives 0.29% (n = 330,000); in the data active means inhibition above about 12%
phage Ecoli inh: E. coli growth loss with phage present; inhibition, % at 11.9 µM; AID 651602; growth absorbance; actives 0.26% (n = 360,000); in the data active means inhibition above about 11%
E coli growth-2: bacterial growth inhibition, counter-screen for AddAB inhibitors | inhibition, % at 11.9 µM | actives 0.27% (n = 330,000) | E. coli V3065 growth, OD600 absorbance, 18 h;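 active means inhibition above the campaign's mean inhibition across all tested compounds plus 3 SD, cut at about 9.9% in these data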;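 further: uninfected addAB+ strain grown without phage in ampicillin broth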
Tat transport: blocks Tat-dependent protein export in E. coli. E. coli MC4100 TorA-mCherry Tat export, fluorescence. inhibition, % at 10 µM. actives 0.036% (n = 340,000). AID 488895;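 active means mean replicate inhibition at least 50% and at least half of replicates individually reaching 50%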;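 further: exported cargo escapes ClpAP degradation while cytoplasmic cargo is degraded and loses fluorescence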
AddAB confirm: confirmation screen: growth loss of phage-infected E. coli expressing H. pylori AddAB; shares compounds with AddAB inh; E. coli V3065 expressing H. pylori AddAB, T4 phage, OD; T4 phage with gene 2 nonsense mutations; inhibition, % at 11.9 µM; actives 64% (n = 880); AID 488942;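 active means mean inhibition above a set limit taken from the earlier primary screen, cut at about 13% in these data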;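 further: higher means less bacterial growth since AddAB block lets phage replicate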
RecBCD counter: reduces growth of phage-infected RecBCD+ E. coli, AddAB inhibitor counter-screen; shares compounds with AddAB inh; E. coli V66 + mutant T4 phage, OD growth; inhibition, % at 11.9 µM; actives 73% (n = 880);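 active means mean inhibition above the mean of solvent-only control wells plus 3 SD, cut at about 4% in these data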;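 further: optical density read after an 18 h incubation at 37 °C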
bact viab count: reduces bacterial viability, AddAB inhibitor counter-screen. absorbance (AddAB counterscreen). inhibition, % at 11.9 µM. shares compounds with AddAB inh. actives 35% (n = 880). AID 488956; in the data active means inhibition above about 25%
RecBCD conf: confirmation: growth loss of phage-infected RecBCD+ E. coli (RecBCD inhibitor screen); inhibition, % at 11.9 µM; E. coli V66 + T4 2- phage, growth OD; shares compounds with phage Ecoli inh; actives 45% (n = 890);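 active means mean inhibition over triplicates exceeding the hit threshold derived in the original primary screen, cut at about 11% in these data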
Ecoli viability: inhibits E. coli viability, flagging RecBCD hits as nonselective; shares compounds with phage Ecoli inh; absorbance (OD) growth; inhibition, % at 11.9 µM; actives 29% (n = 890); in the data active means inhibition above about 20%;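 further: E. coli strain V66 grown with compound alone and no phage infection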
AddAB phage OD: growth loss of phage-infected AddAB E. coli, RecBCD counter-screen; E. coli expressing H. pylori AddAB + T4 phage, OD growth; gene 2 mutant T4, recBCD-deleted host; AID 651984; actives 45% (n = 890); inhibition, % at 11.9 µM; shares compounds with phage Ecoli inh;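 active means mean inhibition above the solvent-only control wells' mean plus 3 SD, cut at about 22% in these data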;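 further: higher means less bacterial growth from phage killing when AddAB is blocked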
Numbers stand for hits.

What do the screens show for `C=CC1c2ccccc2N(S(=O)(=O)c2ccc(C)cc2)C(c2ccc(C(=O)OC)cc2)C1(C#N)C#N` (stereo not given)?
E coli growth-1: inactive

How did O=C(CN1CCOCC1)NN=Cc1ccc([N+](=O)[O-])o1 do in these assays?
phage Ecoli inh: 17; RecBCD conf: inactive; Ecoli viability: inactive; AddAB phage OD: 54

How did CCCCNC(=O)c1cn(CC)c2cc(N3CCN(C)CC3)c(F)cc2c1=O do in these assays?
E coli growth-1: 0.071; AddAB inh: 99.8; phage Ecoli inh: 96.7; E coli growth-2: 98.4; AddAB confirm: 98.1; RecBCD counter: 99.8; bact viab count: 99.2; RecBCD conf: 102.7; Ecoli viability: 104.5; AddAB phage OD: 104.4

What do the screens show for `Cc1cc(=O)[nH]c(NN=Cc2ccc(OC(=O)c3cccnc3)cc2)n1`?
E coli growth-1: inactive

What do the screens show for `O=C(NCCc1cn2ccccc2n1)c1cc(COc2c(F)cccc2F)on1`?
E coli growth-1: inactive; AddAB inh: inactive; phage Ecoli inh: 12; E coli growth-2: inactive; Tat transport: inactive; RecBCD conf: inactive; Ecoli viability: inactive; AddAB phage OD: inactive

What do the screens show for `CCCCC(=O)NC(c1ccccc1Cl)c1ccc2cccnc2c1O` (stereo not given)?
AddAB inh: 18.7; phage Ecoli inh: 21.4; E coli growth-2: 27.7; Tat transport: inactive; AddAB confirm: 22.3; RecBCD counter: 19.4; bact viab count: inactive; RecBCD conf: 14.5; Ecoli viability: inactive; AddAB phage OD: 24.0

Results for CC(C)n1c(C=Cc2ccccc2)nc2ccccc21 ?
E coli growth-1: inactive

How did O=c1c2ccccc2nc(N/N=C/c2c(O)ccc3ccccc23)n1O do in these assays?
AddAB inh: 19.1; phage Ecoli inh: 20.9; E coli growth-2: 23.7; Tat transport: inactive; AddAB confirm: 24.2; RecBCD counter: 20.5; bact viab count: inactive; RecBCD conf: 12.4; Ecoli viability: inactive; AddAB phage OD: inactive

What do the screens show for `N#CC(=Cc1ccc(C(=O)O)cc1)c1ccccn1`?
E coli growth-1: inactive

Results for COc1nsnc1NS(=O)(=O)c1ccc(NC(=S)NC(=O)c2cccnc2)cc1 ?
E coli growth-1: 0.062; AddAB inh: 59; phage Ecoli inh: 47; E coli growth-2: 54; Tat transport: inactive; AddAB confirm: 70; RecBCD counter: 31; bact viab count: 42; RecBCD conf: 27; Ecoli viability: 23; AddAB phage OD: 45

How did c1ccc(-c2cc(CSc3nc4ccccc4[nH]3)on2)cc1 do in these assays?
E coli growth-1: inactive; AddAB inh: 24; phage Ecoli inh: 18; E coli growth-2: 26; Tat transport: inactive; AddAB confirm: 23; RecBCD counter: 17; bact viab count: inactive; RecBCD conf: 12; Ecoli viability: inactive; AddAB phage OD: inactive

How did CC1CN(C(C)CO)C(=O)c2cc(NS(C)(=O)=O)ccc2OC1CN(C)CC1CCCCC1 (stereo not given) do in these assays?
E coli growth-1: inactive

How did COc1cc(Cc2cnc(N)nc2N)cc(OC)c1OC do in these assays?
E coli growth-1: 0.064; AddAB inh: 99; phage Ecoli inh: 101; E coli growth-2: 100; Tat transport: inactive; AddAB confirm: 98; RecBCD counter: 100; bact viab count: 100; RecBCD conf: 101; Ecoli viability: 102; AddAB phage OD: 101

Results for Cc1ccc(C(=O)Sc2cccccc2=O)cc1 ?
E coli growth-1: 0.14; AddAB inh: 51; phage Ecoli inh: 62; E coli growth-2: 52; Tat transport: 82; AddAB confirm: 64; RecBCD counter: 61; bact viab count: 61; RecBCD conf: 78; Ecoli viability: 81; AddAB phage OD: 89

Results for C=C1CCN(C(C(=O)OCc2cccc(C)c2)C(C)C)S(=O)(=O)c2ccccc21 (stereo not given) ?
E coli growth-1: inactive

Results for CCc1nnc(NS(=O)(=O)c2ccc(N=Cc3c(C)[nH]n(-c4ccc(C)c(C)c4)c3=O)cc2)s1 ?
AddAB inh: 16; phage Ecoli inh: 11; E coli growth-2: 12; Tat transport: inactive; AddAB confirm: inactive; RecBCD counter: 4.5; bact viab count: inactive; RecBCD conf: inactive; Ecoli viability: inactive; AddAB phage OD: 23

How did CC(=O)CC1c2ccccc2S(=O)(=O)N1c1ccccc1 (stereo not given) do in these assays?
E coli growth-1: inactive

What do the screens show for `CCc1nnc(NS(=O)(=O)c2ccc(N=CC3=C(O)CC(C)(C)CC3=O)cc2)s1`?
E coli growth-1: inactive; AddAB inh: 16.8; phage Ecoli inh: 13.5; E coli growth-2: 10.7; Tat transport: inactive; AddAB confirm: inactive; RecBCD counter: 5.9; bact viab count: inactive; RecBCD conf: inactive; Ecoli viability: inactive; AddAB phage OD: 21.3

How did COc1ccccc1-n1c(=O)oc2ccc(Cl)cc2c1=O do in these assays?
E coli growth-1: inactive; AddAB inh: 12.3; phage Ecoli inh: 12.2; E coli growth-2: inactive; Tat transport: inactive; AddAB confirm: inactive; RecBCD counter: 10.4; bact viab count: inactive; RecBCD conf: inactive; Ecoli viability: inactive; AddAB phage OD: inactive

How did O=c1cc(CSc2nnc(Nc3ccccc3)s2)nc2sccn12 do in these assays?
E coli growth-1: inactive; AddAB inh: inactive; phage Ecoli inh: inactive; E coli growth-2: inactive; Tat transport: inactive

Results for CCN(CC)c1ccc2cc(-c3nc4ccccc4[nH]3)c(=O)oc2c1 ?
E coli growth-1: inactive; AddAB inh: inactive; E coli growth-2: inactive; Tat transport: inactive

What do the screens show for `COc1ccc(C2CC=C(C(=O)O)C(c3ccccc3)N2S(=O)(=O)c2ccccc2C)cc1` (stereo not given)?
E coli growth-1: inactive

How did CCCCOC1NC(=O)NC(=O)C1(F)C(=O)OCC (stereo not given) do in these assays?
phage Ecoli inh: inactive
